Compound activity as filed in PubChem BioAssay.
In the library only some 6.1% were active in any assay of this set; here they are far more common.
D1 antag – antagonists of human D1 dopamine receptor. P21728. HEK293 TREx D1 cells, calcium flux, dopamine EC80; active compounds read low. activity change, negative = inhibition, % at 10 µM. 360,000 compounds, 3.2% hits. AID 504652; in the data active = activity change below about -30%; also: % is scaled to controls: 0 for no effect and ±100 for the full control effect
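Inducible Hek293 Trex D1 cells (tetracycline, overnight, 30 C). Calcium dye 30–90 min RT. Antagonist mode: EC80 dopamine added after 180 s compound read.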
D1 agonist – activates the human D1 dopamine receptor | activation, % at 2 µM | 360,000 compounds, 1% hits | AID 504660 | HEK293 T-REx D1 cells, calcium flux, agonist mode | P21728; in the data active = activation above about 30%; also: 0% is about no effect
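Inducible HEK293 T-REx D1 cells, force-coupled to calcium signalling, were plated at 4000 cells/well with tetracycline and held overnight at 30 C. After no-wash calcium dye loading, compound-evoked calcium rise over 180 s flagged agonists.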
D1 PAM – enhances dopamine response at the human D1 receptor; P21728; HEK293 TREx D1 cells, calcium flux, dopamine EC20 potentiation; potentiation, % at 10 µM; 360,000 compounds, 0.036% hits; AID 504651; in the data active = potentiation above about 30%; also: 0% is about no effect
DRD3 antagonist – D3 dopamine receptor (human) antagonism; D3R cells, DiscoveRx beta-arrestin luminescence, antagonist mode; active compounds read low; max response, negative = inhibition, %; 360,000 compounds, 2.5% hits; AID 652054; in the data active = max response below about -50%; inconclusive = no clear call, values can overlap the other calls; also: % is scaled to controls: 0 for no effect and ±100 for the full control effect
Target sequence (P35462 whole entry, looked up): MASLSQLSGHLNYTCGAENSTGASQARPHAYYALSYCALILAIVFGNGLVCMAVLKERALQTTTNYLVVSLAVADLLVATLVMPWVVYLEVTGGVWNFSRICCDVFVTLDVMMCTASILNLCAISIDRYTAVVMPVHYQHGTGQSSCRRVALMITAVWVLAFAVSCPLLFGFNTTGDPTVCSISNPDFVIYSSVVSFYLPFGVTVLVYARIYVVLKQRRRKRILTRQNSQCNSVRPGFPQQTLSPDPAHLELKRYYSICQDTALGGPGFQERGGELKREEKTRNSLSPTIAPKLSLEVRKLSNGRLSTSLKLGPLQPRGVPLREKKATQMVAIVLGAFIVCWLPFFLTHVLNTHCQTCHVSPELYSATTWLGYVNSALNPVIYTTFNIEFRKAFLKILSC
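Cells expressing the human receptor were seeded at 1500 cells/well, incubated overnight at 37 degrees C in 5% CO2, then exposed to library compounds with dopamine controls for 90 minutes at 37 degrees C before luminescent detection.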
ERG-DNA inh – ERG Ets/DNA interaction inhibition | P11308 | fluorescence polarization, His-ERG Ets domain / labelled DNA | Potency, µM (titrated, usually from 76.9 µM), without a hit: at the highest dose FP activity, negative = inhibition, usual class: inhibitors | 370,000 compounds, 0.028% hits; active = well fitted inhibition curve with a large enough effect in the polarisation, with a control signal flat; inconclusive = small, poorly fitted or top-dose-only effect, or effect the other way, or a change in a side signal; inactive = no such curve, though single readings can be large or run the other way; the % refers to the polarisation;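 also: polarization taken with two DNA probes labelled with fluorescein and Texas red; potency is read from the fitted curve at half-maximal effect; % of control where 0% means no effect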
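His-tagged ERG Ets domain (1 uM in the protein solution; 300mM KCl, 50mM Tris-HCl, 1mM EDTA, 1mM DTT, pH 7.5) received compound, then a probe mix of 5 nM fluorescein-DNA and 100nM Texas-615-DNA. Fluorescence polarization was read for both dyes.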
D3 ag – agonists of human D3 dopamine receptor; P35462; D3R DiscoveRx beta-arrestin cells, luminescence, 90 min; max activation, %; 410,000 compounds, 0.58% hits; in the data active = max activation above about 30%; also: 0% is about no effect
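Agonist-mode cell screen: cells plated at 1500/well and incubated overnight at 37 °C, then exposed to library compounds for 90 min at 37 °C. Detection reagent was added for 30–60 min at room temperature, and luminescence was read.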
The depositor's hits bear a star; [ ] = remark or other dose.

Cc1ccc(Nc2ncnc3c2nc2n3CCCC2)cc1F was read as D1 antag -15, D1 agonist -1, D1 PAM -1, ERG-DNA inh 3% and D3 ag 5.
`COc1ccc(C(=O)Nc2ccc3c(c2)C(=O)NC3=O)cc1` gave D1 antag 6, D1 agonist 8, D1 PAM 0, DRD3 antagonist 15, ERG-DNA inh -7% and D3 ag 1.
CC(=O)N1CCc2cc(CNC(=O)Nc3ccccc3C(F)(F)F)ccc21 was read as D1 antag -10, D1 agonist -1, D1 PAM 0, ERG-DNA inh -4% and D3 ag -16.
`COc1ccc(C(CNC(=O)C(CCSC)NC(=O)c2ccccc2Cl)N2CCCCC2)cc1` (stereo not given) gave D1 antag -4, D1 agonist 3, DRD3 antagonist -59*, ERG-DNA inh 18%[15.4 µM] and D3 ag -23.
COc1ccc(-c2cc3c(=O)n(CC(=O)Nc4ccccc4C(F)(F)F)ccn3n2)cc1OC was read as D1 antag 11, D1 agonist -1, D1 PAM 1, ERG-DNA inh -1% and D3 ag -4.
CN(Cc1ccc(Cl)cc1)C(CCc1ccccc1)C(=O)NC1CCCCC1 (stereo not given) was read as DRD3 antagonist -60* and D3 ag -17.
For O=C(O)CN1C(=O)NC2(CCCc3ccccc32)C1=O (stereo not given) the results were D1 antag -1, D1 agonist 0, D1 PAM -6, DRD3 antagonist -19, ERG-DNA inh 0% and D3 ag -6.
For O=C(CN1CCN(Cc2ccc(F)cc2)CC1)Nc1nc2ccccc2s1 the results were D1 antag -30*, D1 agonist 12, D1 PAM -3, DRD3 antagonist 2, ERG-DNA inh 8% and D3 ag -1.
CCCc1c(C(=O)Nc2ccc(F)cc2C)cnn1-c1ccccc1 was read as D1 antag -24, D1 agonist 5, D1 PAM -11, DRD3 antagonist 11, ERG-DNA inh -3% and D3 ag -16.
For COc1ccc(CC(=O)NCCN2CCCC2)cc1 the results were D1 antag 20, D1 agonist 5, D1 PAM -5, DRD3 antagonist -4, ERG-DNA inh -12% and D3 ag -4.
`CC(C)C[C@@H](C(=O)NC1CC1)N1C(=O)N2CCc3c([nH]c4ccccc34)[C@@]2(C)C1=O` gave D1 antag -7, D1 agonist 2, D1 PAM 2, DRD3 antagonist 9, ERG-DNA inh 10% and D3 ag 9.
Screening CCCn1c(CCNc2nc(-c3ccc(Cl)c([N+](=O)[O-])c3)cs2)nc2cc(Cl)c(Cl)cc21 returned D1 antag 0, D1 agonist -1, D1 PAM 3, DRD3 antagonist -2, ERG-DNA inh -4% and D3 ag -7.
CCC(C)NC(=O)Cn1nc(C(F)(F)F)c2c1CCCC2 (stereo not given) was read as D1 antag -38*, D1 agonist -1, D1 PAM -9, DRD3 antagonist 1, ERG-DNA inh 12% and D3 ag 2.
CCOc1ccc(C(C(=O)NC2CCCC2)N(CCCO)C(=O)c2ccc(-c3ccccc3)[nH]2)cc1 (stereo not given) was read as D1 antag -30*, D1 agonist 1, D1 PAM 3, DRD3 antagonist -16, ERG-DNA inh -2% and D3 ag -2.
`N#Cc1ccccc1OCCCN1CCC(Cc2ccccc2)CC1` gave D1 antag -11, D1 agonist 13, D1 PAM -5, DRD3 antagonist -109*, ERG-DNA inh 0% and D3 ag -4.
N=c1n(CCN2CCCCC2)c2ccccc2n1CC(O)c1ccc(Cl)c(Cl)c1 (stereo not given) was read as D1 antag 15, D1 agonist 65*, D1 PAM -3, DRD3 antagonist inconclusive and D3 ag -19.
